This note sets out measurements from PubChem BioAssay (NCATS).

Several values for one entry are separate records, joined by “and”; a condition that tells them apart may be missing. Equal entries are not always repeated. Records with an inconclusive call do not appear. More than one record can exist for a structure, and the calls need not agree. Activity calls are given as the source filed them. Calls follow the shape of the dose curve; as a rule, active = well fitted curve in the direction sought with a large enough effect; inconclusive = small, poorly fitted or top-dose-only effect, or another doubt; inactive = no such curve, though single readings can be large; an effect the other way counts as inactive or inconclusive.

A short description of test [1]: Viability qHTS for spleen associated tyrosine kinase inhibitor (SYKi) naive MV4-11 cells (AID 1963823). Also: nearly all actives have a fitted effect of over 40% in size. The note with it: MV4-11 AML viability, CellTiter-Glo luminescence, 72 h; series mostly up to 45 µM. A digest of the protocol: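 SYKi-naive MV4-11 AML cells, 500 per well, were exposed to library compounds for 72 hr at 37 C, 5% CO2. Viability was then read by CellTiter-Glo luminescence after 10 min at room temperature.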

Test [2] is described as follows: Viability qHTS for spleen associated tyrosine kinase inhibitor (SYKi) drug resistant MV4-11 cells (AID 1963824). Also: nearly all actives have a fitted effect of over 35% in size. Conditions: SYKi-resistant MV4-11 viability, CellTiter-Glo, 72 h; series mostly up to 45 µM. A digest of the protocol: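 CellTiter-Glo luminescence, read 10 min after reagent addition, reports viability after a 72 hr compound exposure. Cells are an MV4-11 line made resistant to SYK inhibition, seeded at 500 per well onto compound-containing plates.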

Test [3] is described as follows: Cellular viability qHTS for adrenocortical cancer (ACC) cell line SW-13 (AID 1963989). Also: nearly all actives have a fitted effect of over 65% in size.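 As to activity (max response): cells grown in serum-free medium with ITS supplement; % is scaled to controls: 0 for no effect and ±100 for the full control effect.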 Conditions: SW-13 ACC cells viability, CellTiter-Glo, 48 h; activity (max response): stronger effect = lower value. A digest of the protocol:
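Luminescent ATP read-out (CellTiter-Glo, 20 min at room temperature) measured metabolically competent SW-13 cells after 48 h compound treatment. Final concentrations spanned up to 46 uM; bortezomib served as positive control.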

The nature of test [4]: Cellular viability qHTS for adrenocortical cancer (ACC) cell line NCI-H295R (AID 1963990). Also: nearly all actives have a fitted effect of over 60% in size. The note with it: CellTiter-Glo ATP luminescence, 48 h; series mostly up to 46.1 µM. Put shortly: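 IC50 and maximal efficacy derive from four-parameter logistic modelling of titration curves, with reads scaled between DMSO-only wells (0%) and doxorubicin hydrochloride (100% inhibition). Compounds spanned up to 46 uM over 48 h.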
Potency is read from the fitted curve at half-maximal effect.

Regarding `C1=C/COCc2cc(ccc2OCCN2CCCC2)Nc2nccc(n2)-c2cccc(c2)COC/1`, the Potency result was “inactive and 118 nM (active)” in test [1]; “inactive and 130 nM (active)” in test [2]; 4.47 µM (active) in test [3]; 5.01 µM (active) in test [4].
As to `CN[C@@H]1[C@@H](O)[C@@H](O[C@@H]2[C@H](O)[C@H](O[C@H]3OC(CN)=CC[C@H]3N)[C@@H](N)C[C@H]2N)OCC1(C)O` (some centres not stated), the Potency entry in test [1], in test [2] and in test [4] was “inactive” in each case. Further, in test [3], the activity (max response) was 5.55% (inactive).
Consider `CC1(C(=O)O)CCC2(C)CCC3(C)C(=CC(=O)C4C5(C)CCC(OC6OC(C(=O)O)C(O)C(O)C6OC6OC(C(=O)O)C(O)C(O)C6O)C(C)(C)C5CCC43C)C2C1` (configuration not stated), for which the Potency result in test [1], in test [2] and in test [4] was “inactive” each time. Moreover, the activity (max response) in test [3] is 1.77% (inactive).
For `COC1=C(OC)C(=O)C(C/C=C(\C)CC/C=C(\C)CC/C=C(\C)CC/C=C(/C)CC/C=C(\C)CC/C=C(\C)CC/C=C(\C)CC/C=C(\C)CC/C=C(\C)CCC=C(C)C)=C(C)C1=O`, the Potency entry in test [1], in test [2] and in test [4] was “inactive” in each case. Further, in test [3], the activity (max response) was 3.03% (inactive).
With `CC(C)C[C@H](NC(=O)[C@H](Cc1ccccc1)NC(=O)OCc1ccccc1)C(=O)C=O`, the Potency was 23.5 µM (active) in test [1] and 20.9 µM (active) in test [2]. For the same compound, the activity (max response) in test [3] is -18.6% (inactive). Besides, the Potency result in test [4] was “inactive”.
On the same counts, the results for `O=c1oc2c(C3OCCCO3)c(O)ccc2c2c1CNCC2` are 13.2 µM (active), 11.8 µM (active), 5.04% (inactive) and “inactive”.
Regarding `Cc1ccc(S(=O)(=O)NC(=O)NN2CCCCCC2)cc1`, the Potency result in test [1], in test [2] and in test [4] was “inactive” each time. Further, the activity (max response) in test [3] was -2.59% (inactive).
As for `O=C(c1ccccc1)c1ccccc1`, the Potency result in test [1], in test [2] and in test [4] was “inactive” each time. Also, the activity (max response) in test [3] is 13.9% (inactive).
